# Pf growth 48h = inhibits P. falciparum growth in the first generation, 48 h; AID 504832; P. falciparum luciferase growth in erythrocytes, 48 h; Potency, µM (highest dose often 28.7 µM), without a hit: top-dose activity change, negative = inhibition, actives largely listed as inhibitors; 5.9% of 310,000 active; further: potency means the concentration at half of the fitted maximal effect; on the % scale 0 is the no-effect control and ±100 the full control effect
#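 Parasite viability was followed by luminescence of a genomically integrated firefly luciferase. Cultures held 0.1% parasitemia at 2% hematocrit (final), incubated under 5% CO2 at 37 C.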
# Shiga toxin inh = inhibitors of Shiga toxin in Vero cells. Vero cells, Shiga toxin protein synthesis inhibition reporter. inhibition, % at 38.7 µM. AID 2315. 9.2% of 290,000 active; in the data active means inhibition mostly above about 28%, no sharp cut-off; inactive means mostly below about 43%; further: 0% is about no effect
# HCV inh = blocks hepatitis C virus; Potency, µM (highest dose often 41.8 µM), without a hit: at the top dose activity change, negative = inhibition, most hits filed as inhibitors; Huh7.5.1 HCVcc-Cre infection, luciferase reporter, 44 h; 3.4% of 340,000 active; further: potency means the concentration at half of the fitted maximal effect; on the % scale 0 is the no-effect control and ±100 the full control effect
#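 After 44 h co-culture of compound, cells and HCVcc-Cre (~0.5 moi), substrate is added for 15 min at room temperature and luciferase measured over 15 sec. Cells were seeded at 1,000/well and pre-cultured 4 h.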
# CHX counter = counter-screen hit for Shiga toxin inhibitors, cycloheximide. cell reporter, cycloheximide protein synthesis inhibition counterscreen. 12% of 300,000 active. max response, %; in the data active means max response mostly above about 13%, no sharp cut-off; inactive means mostly below about 14%; further: read at 38.3 µM for the half of the compounds with a filed dose; 0% is about no effect
# AMA1 RON2 block = disrupts binding of P. falciparum AMA1 to RON2; AID 720542; 0.2% of 360,000 active; Potency, µM (highest dose often 58.2 µM), without a hit: top-dose activity change, negative = inhibition, most hits filed as inhibitors; AlphaScreen AMA1-biotinylated RON2 peptide binding;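 further: potency means the concentration at half of the fitted maximal effect; 0% = vehicle wells and -100% = peptide control; nearly all actives have a fitted effect of over 45% in size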
#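 AMA1 (3D7) with his tag at 25 nM final met compounds first, then biotinylated RON2 peptide at 25 nM; detection used donor plus acceptor beads, 10 µg/mL apiece, read by AlphaScreen after 30 min at room temperature.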
# Pf growth 96h = inhibits malaria parasite growth, 96 h | AID 504834 | P. falciparum luciferase reporter growth, 96 h | Potency, µM (titrated, usually from 28.7 µM), for inactives: at the highest dose activity change, negative = inhibition, most hits filed as inhibitors | 6.9% of 320,000 active; further: potency means the concentration at half of the fitted maximal effect; on the % scale 0 is the no-effect control and ±100 the full control effect
#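 Two-generation exposure (96 h) targets delayed-death phenotype. Reporter parasites carrying integrated firefly luciferase, in red cells at 2% hematocrit and 0.05% parasitemia final, kept at 37 C, 5% CO2; luminescence loss indicates inhibition.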
# Starred values were filed as active, the others as inactive; ? = inconclusive; . = no result given; [ ] = dose if it differs, or a comment. A selection: hits, their analogues and other compounds. The true share with any hit is near 21%. Unless noted, the call rests on the fitted dose curve; in most records, active means well fitted curve in the direction sought with a large enough effect; inconclusive means small, poorly fitted or top-dose-only effect, or another doubt; inactive means no such curve, though single readings can be large; an effect the other way counts as inactive or inconclusive.
SMILES,Pf growth 48h,Shiga toxin inh,HCV inh,CHX counter,AMA1 RON2 block,Pf growth 96h
O=C(/C=C/c1cccc(Cl)c1)NCc1ccncc1,16%,-8,8%,1,-2%,?
COc1ccc(/C=N/Nc2cc(C)nc(N3CCOCC3)n2)cc1,61%,5,6%,2,0%,2%
COc1ccc(Nc2ncnc3c2cnn3-c2ccccc2)cc1OC,24%,11,?,0,18%,?
CCC(C)NC(=O)CCC(=O)Nc1ccc2nc(N3CCOCC3)cc(C)c2c1 (configuration not stated),-4%,37,-6%,31,-4%,?
Cc1cc(C)n(-c2nc3c(c(=O)[nH]c(=O)n3C)n2CCc2ccccc2)n1,-17%,-7,3%,-1,0%,3%
Cc1ccc(C(=O)NC(C)C2CC3CCC2C3)c(C)c1 (configuration not stated),35%,90*,17%,13,1%,31%
O=S(=O)(c1ccc2ccccc2c1)N1CCN(C(=S)Nc2ccccc2F)CC1,1.7µM*,-7,-12%,-1,36%,3.3µM*
Cc1ccccc1OCC(=O)NCCc1nc2ccccc2[nH]1,-10%,-17,-2%,-6,-9%,-5%
CN(C)c1ccc(C=c2c3ccccc3n3c2c2ccccc2[n+]3C)cc1,.,.,8.9µM*,.,?,.
CCOC(=O)C1(CCOc2ccccc2)CCN(Cc2ccc(O)cc2)CC1,13µM*,.,?,-2,-4%,0%
O=C(COC(=O)CNS(=O)(=O)c1cc(C(F)(F)F)ccc1Cl)NC1CC1,.,.,18%,.,17%,.
COc1ccc(C(=O)NCC(c2cccnc2)N2CCN(c3ccccc3OC)CC2)cc1OC (configuration not stated),?,-1,?,-1,3%,?
CCC1=NN(C(=O)c2cccc([N+](=O)[O-])c2)C(O)(c2ccc(C)cc2)C1 (configuration not stated),4.1µM*,11,-9%,4,57%,-24%
CC(SC(C)C(=O)NN=Cc1c[nH]c2ccccc12)C(=O)NN=Cc1c[nH]c2ccccc12 (configuration not stated),.,.,-8%,.,15%,.
CCOC(=O)N/N=C\c1ccc(OC(=O)c2ccc3c(c2)OCO3)cc1,-6%,35,-9%,42*,-1%,2%
CC(C)c1cccc(C(C)C)c1OC(=O)NC(=O)c1c(F)cccc1F,?,2,-27%,11,5%,-4%
Cc1ccc2nc(-c3ccc4c(c3)OCCO4)cn2c1,-89%,-24,-10%,-8,6%,67%
Nc1nc2ccccc2n1/N=C/c1ccc([N+](=O)[O-])s1,?,14,3.5µM*,6,3%,1.5µM*
O=S(=O)(NC1CCCCC1N1CCN(c2cccc(Cl)c2)CC1)c1ccccc1 (configuration not stated),15µM*,-8,-25%,-4,-5%,-6%
COc1ccc(C(=O)/C=C/c2ccc(C)cc2)c(OC(=O)c2ccc([N+](=O)[O-])cc2)c1,20%,16,-3%,32*,-8%,18%
COc1ccc(CC(=O)O/N=C(\N)Cc2ccc(OC)cc2)cc1,30%,28,6%,-3,13%,?
Cc1csc2c(=O)[nH]cnc12,13%,-15,-2%,-7,-12%,?
CCc1ccc(NC(=O)c2cc(-c3ccc(OC)cc3)on2)cc1,.,41*,4%,64*,1%,?
CC(=O)Nc1cccc(-c2nn[nH]n2)c1,-3%,-8,-13%,-3,-19%,11%
COc1ccccc1Oc1ncnc2c1cnn2-c1ccccc1,83%,117*,?,43*,-14%,196%
Cc1nn(C)cc1C(C)NC(=O)c1cc(COc2ccc(F)c(F)c2)on1 (configuration not stated),?,18,-24%,33*,-8%,?
Cc1ccc(CNc2ccc3c(c2)ncn3C(C)(C)C)cc1,-21%,133*,1%,40*,-20%,9%
CC(C)c1ccc(/C=N/NC(=O)c2ccccc2Cl)cc1,25%,107*,?,46*,-3%,?
Cc1ccc(NS(=O)(=O)c2cccc(C(=O)NC3CCN(Cc4ccccc4)CC3)c2)cc1,.,.,13µM*,.,-10%[11.6 µM],.

# High-throughput results (PubChem BioAssay)
